We go through 108 sequences from PubChem BioAssay AID1347426 (Functional Genomics Laboratory (NCATS/FGL), 2020).

Hit rate of the full screen: of about 31,000 sequences, about 1,400 (4.5%) were called active. The entries come from a sample that favours actives as a whole. A number with no mark means an inactive call.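 Rule for the calls: active = median seed-adjusted z-score above 1 or below -1; inactive = the rest.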

A short description of the experiment: Novel Modifiers of Survival Motor Neuron (SMN) Protein: Gene Identification via Genome-wide siRNA Screen.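 Note: luminescence tracks full-length SMN protein made from the SMN2 reporter.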 As to conditions: HEK293T SMN2-luciferase reporter, siRNA knockdown, 72 h; actives lie on both sides. From the text:
Spinal muscular atrophy (SMA) is the most common neuromuscular autosomal recessive disorder and one of the leading genetic causes of infant death. SMA results from mutations inducing loss of function or deletion in the survival of motor neuron-1 gene (SMN1), leading to deficiency of the survival motor neuron (SMN) protein. Although a second nearly identical gene, SMN2, is retained in humans, its expression primarily produces an aberrantly spliced isoform that is largely unstable and quickly degraded. We performed a genome-wide RNAi screen using a cell-based reporter assay to identify genes and pathways that modulate SMN protein stability. The screen identified over 200 genes that led to the greatest increase or decrease in luciferase expression.
Using HEK293T cells stably expressing a luciferase reporter that combines the promoter and splicing based cassettes in tandem with the major portion of the native SMN2 cDNA with luciferase, we performed a genome-wide RNAi screen to identify modulators of SMN protein levels. Luciferase is expressed when full-length SMN protein is generated with luminescence signal proportional to SMN protein levels. Our luciferase-based reporter assay was used to screen Ambion Silencer Select Human Druggable Genome siRNA library (10418 genes, 3 unique siRNAs per gene) using lipid-based reverse transfection.
Briefly, 1 pmol of each siRNA was spotted to a well of a 384-well plate (Corning, Corning, NY) and 20 microL of serum-free DMEM containing […] of Lipofectamine RNAiMax (Life Technologies, Carlsbad, CA) was then added to each well. Transfected cells were maintained at 37 degrees C in 5% CO2 for 72 hours, 20 microL of ONE-Glo Reagent (Promega) was added to wells for luciferase quantification. Raw luminescence reads were normalized to Ambion(R) Silencer(R) Negative Control #2 siRNA, then log10 transformed. A robust statistical measure of median absolute deviation (MAD) to standardize siRNA activities from each screen. Common Seed Analysis was used to help prioritize clean hits as opposed to those appearing to arise from seed based off-target effects. Candidate modulators were defined as the genes having a MAD score greater than 1.0 or less than -1.0.
On the technique in general: A reporter such as luciferase makes a cellular process visible.
As for CAAUCAUGUCGAGAAAUAATT against TGIF2LX, the median seed-adjusted z-score is -0.568.

Take CUACAUCAAGAAGACAUAUTT against ABHD2: the median seed-adjusted z-score was -1.21 (active).

As to CCUGGACCCUGAACUCACATT against LILRA4, the median seed-adjusted z-score is 0.109.

Take AGAUGAUCGCUGAGUUCAATT against TNNC2: the median seed-adjusted z-score is -0.773.

In the case of CAAACGAGGUGAACGAUGATT against PYGO1, the median seed-adjusted z-score was -1.23 (active).

Consider GUUUGAGUGUGACACCUGUTT against ZNF71, for which the median seed-adjusted z-score was -0.0193.

Regarding GCCUAUUAUGGAGAAAAGATT against HES1, the median seed-adjusted z-score is -0.262.

Regarding CGUUCAGUCCGUCACCCAATT against GATAD2A, the median seed-adjusted z-score was -0.715.

Consider GGAUGGUGGCGUCCAAGAUTT against PSMB10, for which the median seed-adjusted z-score is 0.00939.

Take CCUCCGGAACAAGAACUAATT against ZNF397: the median seed-adjusted z-score was -0.107.

For the sequence CCACCUUCCUUAUCGACAUTT against FZD8, the median seed-adjusted z-score is -0.177.

As to CCUUUUUGCUGGACACUGUTT against PLEKHF1, the median seed-adjusted z-score was 0.055.

In the case of CCAUGUUUGAACAAGCCCATT against MYL7, the median seed-adjusted z-score was -1.21 (active).

As to CGAACCAUUUCAUCACGUATT against MARS2, the median seed-adjusted z-score was -0.00523.

Turning to GAGUCUGUGGUGUACCUAATT against SALL4, the median seed-adjusted z-score is -0.344.

In the case of CCAGAUUGCUAGUAUCUCATT against TRAK1, the median seed-adjusted z-score is 0.298.

GGAUAUCCGCCUUCACAGATT against BAG4: the median seed-adjusted z-score is 0.111.

As to GGUUGUUGCUGAUAGAGAATT against DPH5, the median seed-adjusted z-score is 0.

For CACCUGUACUUAUCCCGAATT against MEGF10, the median seed-adjusted z-score is 0.622.

As for GGACGACCACGGCUACAUUTT against CRYAA, the median seed-adjusted z-score is -1.03 (active).

In the case of GCUUGUCUUUCAACCCGAUTT against PARP4, the median seed-adjusted z-score was -0.226.

As to CAAGGUCAUUAAUAAGGAUTT against CST5, the median seed-adjusted z-score was 0.466.

Turning to CAUUAAAGGUUUACCCAAUTT against IDH1, the median seed-adjusted z-score was 0.421.

For CCCACCAAAUUGCACAAUATT against KLF13, the median seed-adjusted z-score was -0.501.

In the case of GAAUAGACCUGAAGACAAATT against CFLAR, the median seed-adjusted z-score is -0.413.

For GAGUCACAAUUGAUCCGGATT against TOP2A, the median seed-adjusted z-score was -0.187.

For AUGGUUACCUGUUCACCUATT against SLC7A10, the median seed-adjusted z-score is -0.732.

Consider GAACCUUCGGGAGAACCUUTT against FKBPL, for which the median seed-adjusted z-score is -1.11 (active).

As to GCUCUACUAUUUCUACGAUTT against SPPL2B, the median seed-adjusted z-score is 0.0324.

In the case of GCAACCACCUAUAUCCUCATT against P2RY10, the median seed-adjusted z-score was -0.432.

On to GAAUAUCUAGGUACAUGGATT against ADCY10, for which the median seed-adjusted z-score is -0.573.

Consider GGCCUUACCAAUCAUCAUUTT against SLC28A2, for which the median seed-adjusted z-score is -0.076.

With CGUGCACUAUAUUGCAGUUTT against PRMT2, the median seed-adjusted z-score is 0.0895.

On to AACGCACUCUUCUACGUCATT against NTSR1, for which the median seed-adjusted z-score was -1.1 (active).

Turning to GGUAAUAAAUGGGUUGGAATT against PTGR2, the median seed-adjusted z-score was 0.14.

Turning to GCAAAGACCAUAAGAUUUATT against MYST1, the median seed-adjusted z-score is 0.

Turning to UGAACUUGAUGAAGGAGAATT against S100A7L2, the median seed-adjusted z-score is 0.283.

With GAGGCGCACUUCAAGCAUATT against CENTA1, the median seed-adjusted z-score is -0.555.

Turning to GGUGUUGAGUUUCUGCAAATT against CHMP1A, the median seed-adjusted z-score was 0.

As for CGAAGACUGUCUGAGACAATT against GPR52, the median seed-adjusted z-score is -1.17 (active).

In the case of GAACCGCCCUCCUGAUUAATT against WNT3A, the median seed-adjusted z-score was -0.66.

As for GAUGAUACCAGGCAUAUAATT against USP15, the median seed-adjusted z-score is -0.405.

As to GCAGGAGUUUGUUUAAUGATT against UGT1A10, the median seed-adjusted z-score is 0.286.

Regarding CGGUUGAACUUCGAAAUAUTT against NF1, the median seed-adjusted z-score is -0.36.

For the sequence GCCUCCUACUACUUCCGUUTT against SLC6A8, the median seed-adjusted z-score is -0.0673.

Turning to CCUUCAAGGUCAACGUGUATT against KCNH3, the median seed-adjusted z-score was -0.509.

GGACUUCUGAAAAUUCGCATT against EP400: the median seed-adjusted z-score is 1.83 (active).

For the sequence GCAAGCUGCUGAUCGAGUUTT against KAT5, the median seed-adjusted z-score is 0.32.

As for CCAUUUCCAGAGGCCCAGATT against SLC22A12, the median seed-adjusted z-score was -0.148.

With GACUUAACCAAGAGACGUATT against THOC2, the median seed-adjusted z-score was -1.22 (active).

GCCUCAAGGUUCACCUGAATT against PRDM1: the median seed-adjusted z-score was -0.16.

On to CUCUCGUACUUUGAACCUATT against PANK3, for which the median seed-adjusted z-score is -0.185.

With CAGGUUCUCUAAUUGAACATT against NFX1, the median seed-adjusted z-score was -0.256.

Turning to CCAUCACCCGUGAAGAGAATT against CRYAB, the median seed-adjusted z-score is 0.354.

Turning to GAAGCAGGGUUAAAGCGGATT against PRDM2, the median seed-adjusted z-score was 1.12 (active).

For GCUCUUCUAGACAUCGAUATT against NUBP1, the median seed-adjusted z-score was -0.0975.

As for CAGUGUUAGUACUCGAUAATT against EXT2, the median seed-adjusted z-score was -0.127.

Consider GGAUGACUACAGGCAAGAATT against GPA33, for which the median seed-adjusted z-score is 0.138.

For GAUGAUUACCUGCAGAGCATT against MYD88, the median seed-adjusted z-score was -0.365.

Take GACAAUGGGUUAUUCAGGATT against FNTA: the median seed-adjusted z-score was 1.04 (active).

With GGCUACAAAUGUUCAUCGATT against LRP6, the median seed-adjusted z-score is -0.116.

GGAAAGAUCUUCAAUCAUATT against ZNF597: the median seed-adjusted z-score is 0.366.

Regarding GAGCGGACAUGAUAAGCAUTT against CD302, the median seed-adjusted z-score was 0.0818.

GGAUAUGAGUUACAUGACATT against GALNT5: the median seed-adjusted z-score was -0.279.

Turning to GCAUCAAUGUACCUCCACATT against ETV4, the median seed-adjusted z-score is -0.186.

Consider GGACAGAUCUUACCCAUCUTT against TRIM59, for which the median seed-adjusted z-score was 0.941.

Turning to GCCCGUCUAUGACAAGAAATT against RELB, the median seed-adjusted z-score is 1.16 (active).

Consider GGUUUGAUGUAGGCCCAAUTT against MTFMT, for which the median seed-adjusted z-score is -0.0119.

For GGAAGCGAAUACUACUAUUTT against ST6GALNAC3, the median seed-adjusted z-score is -0.205.

As to GAGUGGAAGUUAUCUGUCATT against WBSCR22, the median seed-adjusted z-score is -0.21.

As for AUACUACGUUGAUUACAAATT against LRRTM1, the median seed-adjusted z-score is -0.528.

For the sequence GGAGUGAAGACUUCGAGAATT against KCNN2, the median seed-adjusted z-score is -0.0251.

For the sequence CGGAAGGUGUAUGAACUGATT against ICAM1, the median seed-adjusted z-score was 0.345.

Consider GAUCUGUGCUAUACUGACATT against EFTUD2, for which the median seed-adjusted z-score is -1.25 (active).

On to GAUGGAAGAUGGAACGGUUTT against CDC42BPA, for which the median seed-adjusted z-score was 0.257.

For CAUCCUGUAUAAGUACUAUTT against RNF216, the median seed-adjusted z-score is -0.246.

CGAACCUAAUGCUCAACAATT against PREX2: the median seed-adjusted z-score is -0.0625.

CAUGGGACCUGAUUCAAGATT against FCER2: the median seed-adjusted z-score was -1.75 (active).

As to AGGAGGUUACGGCACAAAATT against STK11, the median seed-adjusted z-score is 0.348.

Regarding CCAAUACUAACAUCUUCAATT against MCART1, the median seed-adjusted z-score is -0.605.

Turning to GGGUACCGAGGAUCGCUUUTT against LAMA5, the median seed-adjusted z-score is 0.229.

As for CAUAGUAGAUCAAAUCUUATT against ZNF284, the median seed-adjusted z-score is 0.21.

Turning to GGACAAUGUUGGGAAUAGATT against GPATCH2, the median seed-adjusted z-score is 0.0828.

As for UGAGUAUGCCUACCUCAAATT against HNF4A, the median seed-adjusted z-score is -0.0274.

Regarding GCAUGGUAUUGGAAUAACUTT against CHEK1, the median seed-adjusted z-score was -5.1 (active).

For GCGUUAUCCUCGUACCUUUTT against STC2, the median seed-adjusted z-score is -0.00039.

As for CUAGUGAUCUUUUAGAGUUTT against CSGALNACT2, the median seed-adjusted z-score was 0.236.

In the case of GGUCCAACAUGCAAUCCAATT against EDEM3, the median seed-adjusted z-score is 0.119.

As to CAACAUUCAUGGACGGGAATT against SLC2A7, the median seed-adjusted z-score is -0.0337.

In the case of GGAUUACGUAUCAGACAUATT against CNGA1, the median seed-adjusted z-score was -1.08 (active).

For CGUUCUAUCAACAAACUCATT against EIF2S1, the median seed-adjusted z-score was -0.175.

For CACUGAUUCUGAAGGCGAATT against RPS6KA1, the median seed-adjusted z-score is 0.194.

On to GGCUUCUUGUCCAACCCUATT against CILP, for which the median seed-adjusted z-score is 0.0436.

On to GUAUCUGCGAGGACGAAAATT against RNF113B, for which the median seed-adjusted z-score is -0.228.

On to CGAUGGAGAUCAACGUGAATT against UBE2E2, for which the median seed-adjusted z-score is -1.77 (active).

Regarding CAUUCACUGAGGCGACAGATT against ABCA9, the median seed-adjusted z-score was -0.139.

On to GCAAGACAAGUGUCGGGAATT against HSPA6, for which the median seed-adjusted z-score was 0.364.

GGUGCUGAAUGUGGAGUAATT against DNAJC3: the median seed-adjusted z-score was 0.502.

Take CAAGAGCAAGCAAACCUAATT against OLR1: the median seed-adjusted z-score is 0.

Regarding CGCUUUUCGUUGUAAAUAUTT against NKX2-2, the median seed-adjusted z-score was -0.0805.

Regarding GCUUUAGAGUUCCAUAUGATT against PIK3CG, the median seed-adjusted z-score is 0.576.

On to CAUCAGGAAUGGAAUUACATT against SKIL, for which the median seed-adjusted z-score is -0.868.

As to GAAUUGGAGAGCACCAAUATT against POLR2B, the median seed-adjusted z-score was -4.81 (active).

As to CCCAUAUGAUUACCCAUUUTT against MYH2, the median seed-adjusted z-score is -0.73.

For the sequence GCAUUUGGAUGGAUCAUGUTT against CD163, the median seed-adjusted z-score was 0.021.

Turning to GGCCGUCAGUAAUACAUCUTT against ZBTB33, the median seed-adjusted z-score is 0.164.

On to CAAACGACCUUUGCCCAAATT against MED17, for which the median seed-adjusted z-score is -2.06 (active).

In the case of GCAGGGAUCUUACAUCUAUTT against CENTD2, the median seed-adjusted z-score was -0.305.
